# Results published in the supplement of paper PMC11417369.
# In all, about 25,000 sequences were measured (“ln(normalized median fluorescence intensity)”: median about 7.1, highest 2% from about 10 on). Many of the other results were omitted from the sample, so the highest values are more common in it than they were.
# Test system: PfSIP2 AP2 domain 1 (GST-tagged)
# Test: gcPBM binding intensity (ln(normalized median fluorescence intensity)); higher = stronger DNA binding
# Method in brief: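 Plasmodium falciparum DNA-binding domains carrying a GST tag were expressed in E. coli and applied for 1 h, at about 25 μg on average, to an Agilent 4 × 180k array. The array held primer-extended double-stranded 36-bp intergenic genomic probes together with negative controls, and binding took place in 1× PBS with 1% milk, 0.2 mg/ml BSA, 0.5% salmon testes DNA and 0.03% Triton X-100. An Alexa488 anti-GST antibody detected bound protein, and the array was scanned at 488 nm. Binding intensity is taken as the highest Masliner-normalised natural-log median intensity across replicate spots of either probe orientation.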
row,Sequence,gcPBM binding intensity (ln)
1,TTTTTTTTTTTTTTTGCATGTTGAAAATAAAATTAT [TGCATGCA_site86],6.92
2,TTTATTTGTGCATATACACACTTAAATATGTTTATT [CACACA_site7772],7.65
3,ACAAGCTTTCATAAGGTGCAATGATTTAACAAAAAA [GTGCAC_site9726],10.1
4,TCCTTTTTGAAATGTTGTACTTTTTTTATCTTTCAT [XGTACX_site953],7.12
5,TTTTTTGTTACAACAGTGCAAAAAAACCTTAATGTT,7.84
6,AACATACGACAATACGCACACATATAAGTACATATT [CACACA_site8584],7.13
7,GAAATGTGATAATATACACACACGCATATATATATA [CACACA_site4332],9.04
8,ATGAAATTTATATCATGTACATACAAGAGAAAAAAA [XGTACX_site3326],7
9,CACCCCCACAGACACACACACACACCGATATATATA [CACACA_site8010],7.89
10,TTTTTTTAAATATACACACACATTTATACAGATATA [CACACA_site5811],7.12
11,TCGTGAATGATTTAAGTACACACCGGTATTTATTCA [CACACA_site1564],6.74
12,AATTATATGAAATAAACACACATATGCAATATTGCA [CACACA_site6988],6.98
13,ATATAATAAATGTAGGTGCATAAAAATATTTTGTTA [GTGCAC_site9780],10
14,TACCACATCGGTAAATGTACTTATAAAAAAAAAAAA [XGTACX_site3364],6.83
15,TTATTTAAAAAATTTTTAAATATACAAAAAAAAAAA [TGCATGCA_negctrl_site464],6.88
16,GTGTGCAAAAATTGTTGTACATTATATATAAAAAAA [XGTACX_site3246],7.79
17,AATACATATTCAAAGGTGCAAAATAAAAATATACAT [GTGCAC_site9743],11
18,GTGTATTTTGTGCGCACACACATGCAAAAAGAAATA [CACACA_site6660],9.54
19,AATATAAAAAGGCACACACACAAAAAAAAAAAAAAA [CACACA_site896],7.13
20,ATAACAAAATGAAGAGTGCATTACCAAGTGGGTAAA [GTGCAC_site9450],8.64
21,AATATTTTAAGGCACACACACAAAAAAAAAAAAAAA [CACACA_site2890],7.22
22,CTTTTTATTTAGGAGGTGCATGTAATACGGAACATA,10.9
23,TTTTATTATATGGAGGTGCATATATAATAATATAAT [GTGCAC_site9477],11
24,ATCAAAAAAAAAAAAAGTACACAAAATTTTTTATTA [XGTACX_site7986],6.88

row,Sequence,gcPBM binding intensity (ln)
1,ACATTAACATTGTTGGTGCAAAATTAATATGTTTTT [GTGCAC_site9673],9.77
2,ATATCCATAATAAAAACATGCAACAGAAAAAAAAAA [TGCATGCA_site497],7.14
3,ACAATATTTTTTTATAAACACACATATATATAAATA [CACACA_site9175],7.18
4,TATGTATTTTTATGCACACATGCGTGGCTTATATAA [CACACA_site387],7.39
5,GTTAACAAATAATGCACACAAATGGATAAAATTATA [CACACA_site3725],7.68
6,TTTTATCATCTTTTTACATTATGTATAAATATTTTC [CACACA_negctrl_site206],6.99
7,TAATATAATGATGCAGTGCATATGTTAAAATGAAAA,8.72
8,TCATATTTCCATAGGAGTACATAAAAAAAATAATAT [XGTACX_site7601],7.06
9,ATATATATATATATAACACACGTGTATTTATCTGTA [CACACA_site5922],9.33
10,AATAAAAAAAAAAATAATATATATGTATAAATATAT [CACACA_negctrl_site1561],6.83
11,ATCATATATTATTTATGTACTTATTTATAATAATAT [XGTACX_site8257],7.06
12,ATATATATATTTATAGTGCATTTATATTAAAATATC [GTGCAC_site9818],8.92
13,AATATAATATAATGCACACATAAAAAAAAAAAAAAA [CACACA_site304],7.47
14,ATTCACAAATATATGGTGCATAATATATATATATAT [GTGCAC_site9674],10.6
15,ACGACATATGGATGATGTACTATCTTTATTATACAT [XGTACX_site6857],6.89
16,TTTTGTTATTTTGAAGTGCACTTTCCACTTAATATA,11
17,ATTTTATGTTGAAAGTGTACGTATTAATATGTAGAA [XGTACX_site245],7.34
18,AACTGTAAAAAATATAAACACACATAGAAATATATA [CACACA_site8002],7.01
19,TGAACATATTAAAATTGTACATATGCACAATATGTA [XGTACX_site6801],7.44
20,TTTAAAAAATGTTATATTATATAATTAAAAAAAAAA [CACACA_negctrl_site1509],6.63
21,TACCAATGCATAACGGTGCAAAAAAATAAGGAATAA,10.7
22,TAATATAAATGAAAGGTGCTTTTGCTTTCTTTTTTT,7.08
23,TTATTTATGAGGGTGACACACAAAAGAGTGTTAAGA [CACACA_site277],6.75
24,ATTTATTTTAAATAAGTGCAAAATGGTTATAAATAA,8.23

row,Sequence,gcPBM binding intensity (ln)
1,ACATTCAATCTACTGTGTACATATTAAACTTTGAAA [XGTACX_site2913],7.49
2,GGAAAAATATAATATGCATGTTATTATTTTTTTATA [TGCATGCA_site836],6.77
3,TATTCAAAAATATAAACAATGAAACAGTATAATATG [CACACA_negctrl_site1482],7.09
4,TTCGTATATTATTAATGTACATTATAAAATCAATAT [XGTACX_site5751],7.08
5,ACATTATGTCATAAATGTACACATACATATACATAC [XGTACX_site8998],7.11
6,AAAAAAAAATATAACAGTACATAAACATATGAATAT [XGTACX_site7093],6.91
7,TTCTTTTTTTTTAAAACAAACAAACAAACAAACAAA [CACACA_negctrl_site832],7.06
8,TTTTATTTCTTTGCACCATTTTAAATACAAACAAAT [CACACA_negctrl_site1553],10.7
9,ATCATATGTATGGTGGTGCATTATGCATGAATTTTA [GTGCAC_site9798],10.2
10,TAGTTTTTTATAAAATTATTTATATAAAGGTAAAAA [CACACA_negctrl_site490],7.1
11,TTTGTTCATATTATTGTGCACTTAAACGTAACAAAA [GTGCAC_site9505],10.2
12,TGTGTGTGTATATGTGTGCACATATAAAATAGAAGA [GTGCAC_site9714],8.95
13,AAATAGTTGTTAAAGGTGCACAATATGGATATAAGA,11.2
14,ACATAATAAAAATGACGTACAATTTTTTTTTTTCAT [XGTACX_site8340],7.01
15,AAATGAACAAGTGGCACACACACATTCTAACTAATT [CACACA_site3203],6.93
16,TTTCATAACAAAAAAGTGCAAAATAGCACGAACATT [GTGCAC_site9703],8.82
17,ATGTTTTGTAAAATGATTAAATATTAAGATTCAATA [CACACA_negctrl_site1743],6.7
18,GATAATCAGAATGGGGTGCAAAGAAAAAAAAAAAAA,11.3
19,AAAATATAATATAATGCACACATAAAAAAAAAAAAA [CACACA_site7989],7.19
20,ATTTAAAAAAGAAAGGTGCATTTCAATAATGTAAAA [GTGCAC_site9585],11
21,AAAATAAATAAATATACACACCATATATATATTTTT [CACACA_site5573],6.88
22,AATATACATAACAAGGTGCAAAAAATATTGTTCATA [GTGCAC_site9499],10.9
23,ATATATATATATTTCGTGCACTGATAATATTATTTT,10.2
24,GCTGAAAGGATAAAGGTGCATATTTTTTAAAAAATT [GTGCAC_site9487],11.2

row,Sequence,gcPBM binding intensity (ln)
1,TAACAATTAATAAAAGGTACACTTGAATATGCACCA [XGTACX_site2717],10.5
2,ACATATATATATATATATAATATTTTATATTTATTA [CACACA_negctrl_site713],7.49
3,TAAGAATTGAAAAAATGTACACAATATAAAATTGAA [XGTACX_site698],6.88
4,ACTTTTTTTTTGTGTGTGCACTCGATTATATACATA [GTGCAC_site9846],10.3
5,ATTCTTTTTTTTTGGAAATGTATTTTTATGTTTTGT [TGCATGCA_negctrl_site426],6.73
6,GGTATTTATGGACGCGTGCACACACATATGAACAAA,9.35
7,ATCATTTGCATACGCACACACACATAAAAAGAAAAA [CACACA_site355],7.54
8,TATGTTTTATATAAGATGCACTTTTGTTATGCTTCA,8.55
9,TAAAAAATTAATAAAGTGCATAAATATTACAATATT,8.14
10,CCATAGATATTTTATACACACATATAATATATTAAT [CACACA_site373],7.17
11,TTTATTAATAAAAAGGTGCAATCAGGAAAAATTATC [GTGCAC_site9626],10.8
12,TTTGCACCGTTTAAGTGTACAGAATTATGACATATA [XGTACX_site6735],11.2
13,TTTTGTTTTAATTTTATTTGATTTTATTTGATTTAT [CACACA_negctrl_site692],6.69
14,GGAAAATTATCAATAGCATGCAAAATGTGAATATTA [TGCATGCA_site901],6.83
15,AATGTAGAAATGGGTGCACACACATATATAATATAT [CACACA_site8799],11.7
16,GAAAAATTTAATTATTGTACGTTTCATCTATATTTA [XGTACX_site414],6.91
17,ATGAACTAAACTAATCGTACAATAAGTTTTATTATA [XGTACX_site4891],6.84
18,CATTATGTCATAAATGCACACATATATATATACATA [CACACA_site8454],7.38
19,CATTTTATTTTCTTTGTGCACAAAAATATTTTTTCT,8.78
20,TGATGATATAAAAACACACACATATAACATAATACT [CACACA_site6687],7.04
21,TTTTGTTATTTTTCAGTGCAATATGATAATAATATA,7.72
